Screening results from PubChem BioAssay.
The entries come from a sample that favours hits as a whole.
MgrA DNA FP: modulators of Staphylococcus aureus MgrA DNA binding. inhibition, % (test concentration not listed). actives 0.13% (n = 84,000). AID 602314. fluorescence polarization; in the data active = inhibition above about 30%, passing the limit was not always enough;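 also: higher means less MgrA bound to DNA so lower polarization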
Each line names hits and unclear results; the compound was inactive in the other large screens.

N#Cc1cccc(C(=O)O)c1	none
CCN1C[C@]2(COC)[C@H](O)C[C@H](OC)[C@@]34[C@@H]5C[C@@]6(O)[C@H](OC(=O)c7ccccc7)[C@@H]5[C@@](OC(C)=O)(C([C@H](OC)[C@H]23)[C@@H]14)[C@@H](O)[C@@H]6OC	none
O=C1NC(=O)C(O)(c2c(O)c3ccccc3n(Cc3ccccc3)c2=O)C(=O)N1	none
COc1ccc(C=C2C(=O)NC(=S)NC2=O)cc1Br	none
O=c1ccc2cc(O[C@@H]3OC(CO)[C@@H](O)[C@@H](O)C3O)c(O)cc2o1 (stereo partly drawn)	none
CN1C(=O)/C(=C/c2ccc(I)o2)C(=O)NC1=S	MgrA DNA FP 98
CC[n+]1c(-c2ccccc2)c2cc(N)ccc2c2ccc(N)cc21	MgrA DNA FP 58
OC1C2CCN(c3ccccc32)C1Cc1ccccc1 (stereo not drawn)	none
C=CCN1C(=O)/C(=C/c2ccco2)C(=O)NC1=S	none
O=C1NC(=S)N(c2ccc(Br)cc2)C(=O)/C1=C\c1ccc(-c2ccccc2C(=O)O)o1	none
